Compounds without any hit were thinned out: in the full panel of roughly 83,000, 20% have a hit.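 Results are percent growth after 48 hours of single-concentration exposure. 100 means growth as in untreated cells, lower positive values show inhibition; negative values down to -100 show cell death.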 Unmarked numbers belong to inactive results. Active and inactive are the calls of the source. The calls were made as follows: active = growth percent below 10; inactive = the rest.
These molecules were tested on SF-268 CNS (assay: NCI-60 one-dose screen, 48 h (100 = growth as untreated, 0 = no growth, -100 = all killed)). Conditions: 10 µM unless noted.

| SMILES | growth |
| --- | --- |
| CNC(=O)c1nn(C)c2c1C(C)(C)Cc1cnc(Nc3ccc(N4CCN(C)CC4)cc3)nc1-2 | 7.96% (active) |
| CC(C)Nc1cc(-c2c[nH]c(C(=O)N[C@H](CO)c3cccc(Cl)c3)c2)c(Cl)cn1 | 59.6% |
| COc1ccc(Cc2cc(-c3ccccc3C)n[nH]c2=O)cc1 | 85% |
| CC(C)[C@@H]1CC[C@@H]2[C@@H]1[C@H](OC(=O)/C=C/c1ccccc1)[C@]1(C(C)C)C[C@@H](OC(=O)CO)[C@@]2(C)O1 | 56.8% |
| Cc1ncc(-c2ccnc(Nc3ccc(S(C)(=O)=O)cc3)n2)n1C(C)C | 3.67% (active) |
| C/C=C/C=N/NC(=S)Nc1ccccc1 | 100% |
| Cc1nn(-c2ccccc2)c2c1N=c1s/c(=C\c3cn(-c4ccccc4)nc3-c3ccc(Cl)cc3)c(=O)n1C(C)N2 (stereo not given) | 91% |
| COc1cc2c(cc1OCCCN1Cc3ccc(OCCCCC(=O)N4CCC(CCN5CCCC5)CC4)cc3C1)N=C(N)C21CCCC1 | 85.8% |

These molecules were tested on SF-295 CNS in the same assay as above. Conditions: 10 µM unless noted.

| SMILES | growth |
| --- | --- |
| COc1cccc2cc(-c3nc(C4CCC(C(=O)O)CC4)n4ncnc(N)c34)[nH]c12 (stereo not given) | -31.2% (active) |
| CNC(=O)c1cc(Oc2ccc3nc(NC(=O)Nc4ccc(Cl)c(C(F)(F)F)c4)sc3c2)ccn1 | -10.9% (active) |
| C[C@@H](Oc1cc(-n2cnc3ccc(CN4CCN(C)CC4)cc32)sc1C(N)=O)c1ccccc1C(F)(F)F | 32.7% |
| Oc1ccc(C(c2ccc(O)cc2)C(Cl)(Cl)Cl)cc1 | 96.1% |
| C[C@H](NC(=O)c1c(N)nn2cccnc12)c1cc2cccc(C#Cc3cnn(C)c3)c2c(=O)n1-c1ccccc1 | 11.6% |
| COc1cc(CCc2cc(NC(=O)c3ccc(N4C[C@@H](C)N[C@@H](C)C4)cc3)n[nH]2)cc(OC)c1 | 62.4% |
| CNC(=O)CN1CCC(Oc2cc3c(Nc4cccc(Cl)c4F)ncnc3cc2OC)CC1 | 76.1% |
| Cc1oc2c(C(=O)N/N=C\c3ccc(O)cc3O)c[nH]c2c1C | 12.3% |
| CCCCCc1ccc(C)cc1OC(=O)CCl | 102% |
| COc1cc2ncnc(Oc3cccc(NC(=O)Nc4cc(C(C)(C)C(F)(F)F)on4)c3)c2cc1OC | 38.2% |
| COc1cc(Nc2ncc3c(n2)-c2ccc(Cl)cc2C(c2c(F)cccc2OC)=NC3)ccc1C(=O)O | 64.6% |
| CC[C@H](Nc1ncnc2nc[nH]c12)c1nc2cccc(F)c2c(=O)n1-c1ccccc1 | 57.9% |
| CN1CCN(CCOc2cc(OC3CCOCC3)c3c(Nc4c(Cl)ccc5c4OCO5)ncnc3c2)CC1 | 77.8% |
| Nc1nc(Nc2ccccc2)c(C=Nc2ccccc2)c(=O)[nH]1 | 95.5% |
| CNC(=O)c1cc(Oc2cccc3nc(Nc4ccc(Oc5ccccc5)cc4)ccc23)ccn1 | 60.2% |
| CN1CC[C@@H](c2c(O)cc(O)c3c(=O)cc(-c4ccccc4Cl)oc23)[C@@H]1CO | 3.04% (active) |
| Cc1[nH]n(C(N)=S)c(=O)c1N=Nc1ccc(S(=O)(=O)Nc2ccncn2)cc1 | 125% |
| COCCN1CCN(Cc2ccc(-c3n[nH]c4c3C(=O)c3c(NC(=O)NN5CCOCC5)cccc3-4)cc2)CC1 | 2.78% (active) |
| CN(c1ncccc1CNc1nc(Nc2ccc3c(c2)CC(=O)N3)ncc1C(F)(F)F)S(C)(=O)=O | 11.8% |
| COc1cc(N2CCC(N3CCN(C)CC3)CC2)ccc1Nc1ncnc(Nc2ccccc2S(=O)(=O)C(C)C)n1 | 104% |
| O=C(COc1ccc(/C=C2\Cc3ccc(Cl)cc3C2=O)cc1)Nc1nccs1 | 113% |
| O=C(c1ccc(/C=C/c2n[nH]c3ccccc23)cc1)N1CCNCC1 | 51.4% |
| O=C(O)C1(Cc2cccc(Nc3nccs3)n2)CCC(Oc2cccc(Cl)c2F)CC1 (stereo not given) | 71.5% |
| Cc1cc(O)cc(-c2c(-c3ccnc(-c4cccnc4)c3)cnn2C)c1 | 59.2% |
| Cc1c(CN2CCN(C(=O)[C@H](C)O)CC2)sc2c(N3CCOCC3)nc(-c3cnc(N)nc3)nc12 | -45% (active) |
| CN1CCN(c2ccc(C(=O)Nc3n[nH]c4ccc(Cc5cc(F)cc(F)c5)cc34)c(NC3CCOCC3)c2)CC1 | -70.4% (active) |
| C#Cc1cccc(Nc2ncnc3cc(OCCOC)c(OCCOC)cc23)c1 | 84.9% |

From PubChem BioAssay (NCI)
